Rows were chosen to be rich in hits. Some 3.1% of all compounds tested hit in one or more screens of this group.
S1P3 antag: blocks the human S1P3 receptor | CHO S1P3 NFAT-BLA reporter, FRET fluorescence, antagonist mode | inhibition, % at 4.98 µM | 170,000 compounds, 0.27% hits;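 active = inhibition above the plate cutoff, the mean inhibition of test wells on that plate plus 3 SD, cut at about 28% in these data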;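 also: cells challenged with S1P at its EC80 of 0.8 µM; blue over green emission ratio from cleaved BLA substrate after 4 h stimulation; 0% = S1P-stimulated wells and 100% = unstimulated DMSO-only wells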
Target sequence (Q99500 whole entry, looked up): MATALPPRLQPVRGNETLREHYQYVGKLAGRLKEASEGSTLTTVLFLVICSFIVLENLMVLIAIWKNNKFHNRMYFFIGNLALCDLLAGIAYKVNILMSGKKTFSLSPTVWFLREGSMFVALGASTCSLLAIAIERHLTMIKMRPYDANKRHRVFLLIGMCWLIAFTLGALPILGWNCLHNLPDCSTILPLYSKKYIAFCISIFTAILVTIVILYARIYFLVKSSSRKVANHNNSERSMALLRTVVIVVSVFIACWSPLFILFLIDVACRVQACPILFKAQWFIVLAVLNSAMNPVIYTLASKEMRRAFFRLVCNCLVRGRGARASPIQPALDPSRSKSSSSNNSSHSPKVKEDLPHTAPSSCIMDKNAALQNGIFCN
EP2 antag: inhibitors of human EP2 prostaglandin E2 receptor; inhibition, % at 25 µM; C6 glioma cells expressing human EP2, cAMP TR-FRET; cells stimulated with saturating PGE2; P43116; 260,000 compounds, 0.52% hits; AID 1422;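 active = percent inhibition above 40 after rounding to a whole number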;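 also: rat C6 glioma host cells with rolipram phosphodiesterase inhibitor present; the protocol text gives 20 µM as final concentration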
EP2 mod: modulators of human EP2 prostaglandin E2 receptor; 260,000 compounds, 0.83% hits; P43116; induction, % at 25 µM; EP2-expressing cells, cAMP HTRF FRET, PGE2 co-stimulation;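 active = compounds whose cAMP rise, as percent of the full-agonist control response, exceeds 60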;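 also: rat C6 glioma line stably carrying human EP2 under a CMV promoter; the protocol text gives 20 µM as final concentration; 100% = response of wells given 1 µM PGE2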
Cl transport mod: modulates chloride dependent transport by human KCC2; Q9H2X9; 190,000 compounds, 2.2% hits; KCC2 cells, thallium flux FluoZin-2 fluorescence; B-score of Tl+ flux slope (higher = more flux/activation; lower = inhibition) at 10 µM;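 active = thallium flux slope and its plate-corrected score both differing from the plate sample mean at a set confidence after two filtering rounds, in either direction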;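 also: slope of fluorescence scaled to starting intensity during 10 to 20 s after thallium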
Numbers without * were called inactive; . = no result given; + = active, no number; ! = not confirmed by another sample.

SMILES	S1P3 antag	EP2 antag	EP2 mod	Cl transport mod
Cc1sc2ncn3c(SCC(=O)Nc4ccccc4-c4ccccc4)nnc3c2c1C	.	17	67*	.
CCc1c(C)sc(NC(=O)c2cc(-c3ccc(C)cc3)on2)c1C#N	.	7	-9	.
Cc1cc(CNC(=O)COc2ncnc3ccccc23)c2[nH]c(C)c(C)c2c1	.	12	-105	.
Oc1c(CN2CCN(c3ccccn3)CC2)cc(Cl)c2cccnc12	-32	11	-8	7*
O=C(CS(=O)(=O)Cc1ccccc1)Nc1nc2c(s1)CCCC2	11	7	21	-1.1
COc1ccc(C(=O)NC(=S)NCCO)cc1Br	.	-7	-4	4.7*
Brc1ccc(-c2cnc(-c3cccs3)o2)cc1	22	6	61*!	-0.22
CCn1c(SCC(=O)NCc2ccccc2)nnc1C1CCCCC1	.	13	17	.
COc1ccc(CN2CCc3c(nc(N4CCC(C)CC4)[nH]c3=O)C2)c(O)c1	.	3	-38	.
O=C(Nc1nc(=O)c2ccccc2s1)c1ccc(Cl)cc1	.	17	27	.
O=C(/C(=C/O)N=Nc1cccc(C(F)(F)F)c1)c1ccccc1	-7	5	62*	-0.42
CSc1nc(C)cc(Nc2ccc(O)c(CN3CCOCC3)c2)n1	.	44*	6	.
O=C(Cc1cccs1)Nc1cccc(C(=O)Nc2ccco2)c1	52*	23	-18	0.42
Cn1c(-c2c(N)n(C3CCCC3)c3nc4ccccc4nc23)nc2ccccc21	75*	14	31	1.7
O=C(NCc1ccc2c(c1)OCO2)c1nnc(Cc2ccc(F)cc2)o1	106*	8	18	0
C/C(=N\NC(=S)NCc1ccccc1)c1ccc(Br)cc1	-7	7	3	1.6
Cc1sc(NC(=O)c2ccccc2)c(C(=O)c2ccccc2)c1C	7	11	65*	1.4
COc1cc(OC)c(OC)cc1/C=N/N(C)c1ccccc1	.	20	44	-0.67
Cc1[nH]n(-c2cccc3ccccc23)c(=O)c1/C=N/c1sc2c(c1C#N)CCC2	.	15	-12	26*
COc1ccc(C(=O)CSc2nnc(-c3ccc(OC)c(OC)c3)o2)cc1	.	59*	-170	.
C[N+]1(CCCC[N+]2(C)CCCCCCC2)CCCCCCC1	.	46*	20	.
COc1ccc(CNC(=O)Cn2c(=O)n(C(C)C)c3ncccc32)cc1	.	5	-34	.
Cc1cc(C(C)(C)C)oc1C(=O)NCCCNC(=O)c1oc(C(C)(C)C)cc1C	.	7	61*!	-0.21
CN(C)S(=O)(=O)c1ccc(-c2csc(N/N=C/c3ccc(O)cc3)n2)cc1	7	104*	-56	0.032
COc1ccccc1-c1nc(=S)c(C(C)=O)c(C)[nH]1	-6	5	17	1.2
SMILES	S1P3 antag	EP2 antag	EP2 mod	Cl transport mod
c1ccc(Nc2nc(NCc3ccco3)c3ccccc3n2)cc1	14	62*	-46	-1.8
CC(=O)c1sccc1NC(=O)c1ccccc1C(=O)O	-8	14	85*	0.4
COc1ccc(OC)c(CN(Cc2ccco2)Cc2nc[nH]c2C)c1	.	10	34	.
CN(C)S(=O)(=O)c1ccc(-c2csc(N/N=C/c3ccco3)n2)cc1	16	47*	-51	-0.022
CCOC(=O)N=Nc1c(O)n(CC(=O)OC)c2ccccc12	-12	1	-1	0.25
Cn1c(=O)c2[nH]c(CCS)nc2n(C)c1=O	.	13	28	.
O=C(Cn1nc2c3ccccc3ncn2c1=O)NC1CCCCC1	.	.	-12	.
Cc1ccc(NC(=O)c2cccs2)cc1NC(=O)c1cc2c(C)nn(-c3ccccc3)c2s1	.	13	70*	.
CC1CN(c2nc3c(c(=O)[nH]2)CCN(Cc2cnc4ccccc4c2)C3)CC(C)O1 (configuration not stated)	.	.	-32	.
O=C(Cn1nnc(-c2cccs2)n1)N1c2ccccc2CCc2ccccc21	.	12	-29	.
O=c1[nH]c(=S)[nH]c(-c2ccccc2)c1Cc1c(O)ccc2ccccc12	.	46*	4	.
Cc1cc(NC(=O)c2sc(Nc3ccc(F)cc3)nc2N)no1	9	7	-39	0.11
O=C1c2ccccc2-n2c1nc1ccccc1c2=O	3	54*	-25	0.0067
O=C(Cn1c(Cc2ccccc2)nc2ccccc2c1=O)N1CCOCC1	.	14	-5	.
Cc1cc(N=NC(=O)c2ccccc2O)c2ccccc2c1O	-12	8	-67	-3.5*
CCN1CCCC1CN(Cc1cc2cc(OC)ccc2[nH]c1=O)C(=O)Nc1ccc(OC)cc1 (configuration not stated)	.	7	7	.
O=C(O)c1cn(-c2ccccc2)nc1-c1ccc(Cl)cc1	.	5	.	-3.8*
C=CCn1c(SCc2c(C)noc2C)nc2cc(C(=O)O)ccc2c1=O	24	5	20	-0.57
COc1cccc(C2(NC(=O)c3cc(-c4cnn(C)c4)n[nH]3)CCCC2)c1	.	10	-61	.
c1ccc(-c2nc(N3CCCCC3)nc3ccccc23)cc1	.	10	56	1.9
Cc1ccc2[nH]c(=O)c(-c3nc4ccccn4c3NCc3ccc4c(c3)OCO4)cc2c1	.	13	-39	.
N#Cc1cc(-c2cccc(Cl)c2Cl)no1	.	13	-94	.
CCn1ncc(C(=O)N2C[C@H](C(=O)O)[C@@H](c3ccccc3F)C2)c1C	.	.	-11	.
COc1ccccc1-c1nnc(Nc2nc3c(OC)cccc3s2)o1	16	11	-39	4.1*
COc1ccc(-n2c(C)c(C(=O)O)c3cc(OC)c4ccccc4c32)cc1	-1	7	70*	2.2
SMILES	S1P3 antag	EP2 antag	EP2 mod	Cl transport mod
Cc1ccc(-c2csc(NC(=O)CSc3nc(C)cc(=O)[nH]3)n2)cc1	.	7	29	-4.2*
CCn1c(=O)n(CC(=O)Nc2ccccc2-c2ccc(C)o2)c2cccnc21	.	4	-5	.
CCOc1ccc(S(=O)(=O)Nc2cccc(Cl)c2)cc1	15	6	.	-0.58
O=C1C2C(c3ccccc3)C=CC(c3ccccc3)C2C(=O)N1c1cccnc1 (configuration not stated)	1	7	36	-0.84
O=C(CSc1ncnc2sc3c(c12)CCCC3)OCc1ccccc1	.	8	62*	.
O=C(O)CSc1ncnc2scc(-c3ccc(Br)cc3)c12	3	8	10	0.78
O=C(CCCc1c[nH]c2ccccc12)OCC(=O)c1ccccc1	.	9	-62	.
CC1CCc2c(sc3nc(C(C)C)nc(SCC(N)=O)c23)C1 (configuration not stated)	.	10	-8	.
CCOC(=O)c1sc(NC(=O)COc2c(C)ccc(C)c2C)c(C#N)c1C	.	10	6	.

Screening data (PubChem)
